# Measured potencies and affinities stand elsewhere. Activity calls are given as the source filed them. How the calls were made is not given here.
# Test: viability of BHK-21 cells – cell-based, secondary screen, cytotoxicity control for flavivirus guanylyltransferase probe project (AID 624078)
smiles,measurement,value
Cn1c(=O)c2[nH]c(-c3ccccc3)c(O)c2n(C)c1=O,outcome,inactive

# Reference: PubChem BioAssay AID624078 (Southern Research Specialized Biocontainment Screening …, 2012)
